In all, about 52,000 compounds went through this assay and about 4,300 (8.3%) were called active. Cut-off read from the data, not from the text of the source: active = survival mostly below about 52% (no sharp cut-off); inactive = mostly above about 56%. Many of the other results were omitted from the sample, so actives are more common in it than they were.

For this test, the system named is DeltatarO mutant. Put plainly: S. aureus survival, RN4220 and DeltatarO strains – OD600, teichoic acid synthesis inhibitors, primary screen (AID 463173). Particulars: S. aureus RN4220 wild type/DeltatarO growth, OD600, 18 h, active compounds read low, screened at 18.75 µg/mL (by protocol).
For the molecule `O=C(NCC(c1cccnc1)N1CCN(Cc2ccccc2)CC1)C(=O)Nc1cccc(Cl)c1` (configuration not stated), the survival is 77% (inactive).
For the molecule `CSc1ccc(CCNC(=O)c2cc3c(-c4ccccc4F)nn(C)c3s2)cc1`, the survival is 55% (inactive).
Take `CSc1ccc(CNC(=O)CCn2ccc3cc(S(=O)(=O)N4CCCC4)ccc32)cc1`: the survival is 100% (inactive).
Consider `CCCCn1c(COc2cccc(OC)c2)nc2ccccc21`, for which the survival is 57% (inactive).
As to `CC(=O)N1CCc2c(sc3nc(SCC(C)C)n(-c4ccc(F)c(Cl)c4)c(=O)c23)C1`, the survival is 63% (inactive).
Next, `CCC(Cn1nnc2ccccc2c1=O)NC(=O)Nc1ccc(C)cc1C` (configuration not stated): 44% (active); `Cc1[nH]c2ccc(Br)cc2c1CCNC(=O)c1cc2ccccc2oc1=O`: 32% (active); `CCc1cccc(NC(=O)Cn2c(=O)n(-c3ccccc3C)c(=O)c3c2c2cc(C)ccc2n3C)c1`: 85% (inactive).
With `Cc1c(CNC2CCCCCC2)c(C(=O)O)c(C)n1Cc1ccc(F)cc1Cl`, the survival was 80% (inactive).
Next, `Nc1nnc(CC(=O)N2CCCC2)s1`: 99% (inactive); `O=C(Nc1ccc2oc(-c3ccc4ccccc4c3)nc2c1)c1ccc(Cl)c(Cl)c1`: 83% (inactive).
For the molecule `COc1ccc(NC(=O)Cn2nc(C)c3nn(-c4ccc(Cl)cc4)c(C)c3c2=O)cc1`, the survival was 85% (inactive).
For `COc1ccc(CC(=O)Nc2ccc3nc(Nc4ccc(OC)cc4)cc(C)c3c2)cc1`, the survival was 55% (inactive).
As for `Cc1ccc(CNC(=O)CN2CCCN(Cc3ccc(F)cc3)S2(=O)=O)cc1`, the survival is 67% (inactive).
As to `CCCn1c(NCc2ccccc2C)nc2ccccc21`, the survival is 108% (inactive).
Next, `Cc1cccc(Nc2nnc(-c3ccc(C)c(S(=O)(=O)N4CCCCC4)c3)c3ccccc23)c1`: 104% (inactive).
Consider `Cc1cc(C)c(Cn2c(=O)n(-c3ccccc3Cl)c(=O)c3c(C)c(C(=O)N(C)C)sc32)c(C)c1`, for which the survival was 86% (inactive).
In the case of `COc1ccc(CCn2nnnc2CN2CCN(Cc3ccccc3)CC2)cc1OC` it was 82% (inactive); in that of `CC(=O)c1ccc(NC(=O)c2cc(-c3ccc(Cl)c(Cl)c3)on2)cc1`, 47% (active); in that of `COc1ccc(-n2c(SCC(=O)Nc3cc(C)cc(C)c3)nc3c(oc4ccccc43)c2=O)cc1`, 70% (inactive).
In the case of `COc1ccc(OC)c(NC(=O)Cn2cc(S(=O)(=O)c3ccccc3)c(=O)c3cc(C)ccc32)c1`, the survival is 70% (inactive).
For the molecule `CCOC(=O)c1c(C)n(-c2ccccc2)c2ccc(OC(=O)c3cccc(C)c3)cc12`, the survival is 63% (inactive).
Regarding `Fc1ccc(-c2nc(Nc3ccc(F)c(Cl)c3)nc3c2COc2ccccc2-3)cc1`, the survival was 55% (inactive).
Consider `O=C(CN1CCCN(Cc2cccc(F)c2)S1(=O)=O)Nc1ccc2c(c1)OCCO2`, for which the survival was 80% (inactive).
Regarding `Cc1ccc(C)c(Nc2cc(C(=O)NC3CCCC3)c3ccccc3n2)c1`, the survival was 87% (inactive).
Next, `CCOc1ccc(NC(=O)Cn2c(=O)oc3cc(S(=O)(=O)N4CCCCCC4)ccc32)cc1`: 75% (inactive).
In the case of `COc1ccc(Nc2ncnc3onc(C)c23)cc1Cl` it was 87% (inactive).
Turning to `O=C(Cn1ccc2cc(S(=O)(=O)N3CCCCCC3)ccc21)NCCc1ccccc1Cl`, the survival was 88% (inactive).
Regarding `O=C(O)c1ccc(NCc2nc3ccccc3n2CCOc2ccccc2Cl)cc1`, the survival is 59% (inactive).
In the case of `Cc1ccc(-n2nc(C)c3c(C(=O)NCc4ccc(F)cc4)cc(C)nc32)cc1` it was 83% (inactive); in that of `CC(C)(C)Sc1ccc(SC#N)s1`, 1% (active).
For the molecule `O=c1c2oc3ccccc3c2n(Cc2ccccc2Cl)c(=O)n1Cc1ccc2c(c1)OCO2`, the survival is 65% (inactive).
With `COc1ccc(NC(=O)CCNS(=O)(=O)c2cccc3nsnc23)cc1OC`, the survival was 65% (inactive).
On to `Cc1cc(NS(=O)(=O)c2ccc3nc(-c4ccccc4)[nH]c3c2)ccc1Br`, for which the survival was -2% (active).
In the case of `CCOc1ccc2nc(NCCNC(=O)Nc3cccc(Cl)c3)c(C#N)cc2c1` it was 82% (inactive).
In the case of `CCn1c(=O)c(C(=O)Nc2ccc(Cl)cn2)c(O)c2ccccc21` it was 95% (inactive); in that of `C=C(C)c1cccc(C(C)(C)NC(=O)N(C)C2CCN(C)CC2)c1`, 82% (inactive); in that of `COc1cccc(OCCCCn2c(-c3ccc(Cl)cc3)nc3ccccc3c2=O)c1`, 62% (inactive).
Turning to `CCc1nn(C(C)C(=O)N2CCN(c3ccccc3)CC2)c(=O)c2cc3occc3n12` (configuration not stated), the survival is 82% (inactive).
Take `O=C(c1cc(-c2ccccc2O)on1)N1CCCCC1`: the survival is 40% (active).
On to `CCOc1ccc(OCC)c(NS(=O)(=O)c2c(C(=O)N3CCC(C)CC3)c(C)n(C)c2C)c1`, for which the survival was 8% (active).
In the case of `Oc1ccc(NCc2ccccc2OCc2ccc(Cl)cc2)cc1`, the survival is 91% (inactive).
As for `COc1ccc(S(=O)Cc2ccc(C(=O)N3CCN(c4cccc(C)c4C)CC3)o2)cc1` (configuration not stated), the survival was 79% (inactive).
On to `CCc1ccc(NC(=O)CN2CCSc3ccc(S(=O)(=O)N4CCCC4)cc32)cc1`, for which the survival is -4% (active).
As for `COCC(=O)Nc1c(C(=O)Nc2ccc(C)cc2)oc2ccccc12`, the survival was 86% (inactive).
In the case of `CCN(CC)C(=O)c1sc(NC(=O)c2nc3ncccn3n2)c(C(=O)OC)c1C`, the survival is 137% (inactive).
Turning to `COc1ccc(NC(=O)CSc2nc(-c3cccs3)cc(C(F)(F)F)n2)cc1Cl`, the survival was 37% (active).
Turning to `Cc1ccc(-c2nc3cc(C(C)C)ccc3o2)cc1NC(=O)c1cc2ccccc2o1`, the survival is 19% (active).
Regarding `CC(C)c1ccc(NC(=O)Nc2csc3c2CCCC3)cc1`, the survival is 13% (active).
As to `O=C(O)CSc1nc2ccccc2c(=O)n1-c1ccccc1`, the survival is 78% (inactive).
Next, `CCOC(=O)c1c(SCC(=O)Nc2cccc(C)c2C)nc(=O)[nH]c1C`: 67% (inactive); `CC(C)(C)N(Cc1ccccc1)C(=O)CSc1nnc(CNc2ccc(F)cc2)o1`: 74% (inactive).
Regarding `Cc1ccc(NC(=O)N2CCC(CN3CCCCCC3)CC2)c(Cl)c1`, the survival is 84% (inactive).
Next, `O=S(=O)(c1ccccc1)c1nc(-c2ccc(Cl)cc2Cl)oc1N1CCCCC1`: 90% (inactive); `CCOC(=O)c1c(NC(=O)COc2ccccc2F)sc2c1CCCC2`: 67% (inactive).
As for `CC(=O)c1ccc(N2CCN(C(=O)C3CCN(S(=O)(=O)c4cn(C)cn4)CC3)CC2)cc1`, the survival was 69% (inactive).
On to `COc1ccc(Cl)cc1NC(=O)Cn1nc(C(F)(F)F)c2c1CCC2`, for which the survival was 72% (inactive).
Regarding `Oc1c(C(Nc2ccccn2)c2ccccc2F)ccc2cccnc12` (configuration not stated), the survival was 102% (inactive).
Next, `Cc1ccc(NC(=O)CSc2nc(=O)n(CCN3CCOCC3)c3c2CCC3)c(C)c1`: 73% (inactive).
For `O=C(Nc1ccc(Cl)cc1)c1cc2c(Cl)nc3ccccc3c2s1`, the survival was 94% (inactive).
Turning to `CC1CCN(c2nc3c(-c4cccc(Br)c4)nnn3c3ccccc23)CC1`, the survival was 104% (inactive).
Turning to `CCC(Cn1nnc2ccccc2c1=O)NC(=O)Nc1cccc(C)c1C` (configuration not stated), the survival is 55% (inactive).
As for `CCOC(=O)c1ccc(NC(=O)Cn2nc(C)c3nn(-c4ccc(Cl)cc4)c(C)c3c2=O)cc1`, the survival is 102% (inactive).
In the case of `CCOc1ccc(-n2c(SCC(=O)NCC3CCCO3)nc3c([nH]c4ccccc43)c2=O)cc1` (configuration not stated), the survival was 74% (inactive).
Take `Fc1ccc(Cn2c(-c3cccc(Br)c3)nc3ccccc32)cc1`: the survival was 109% (inactive).
Consider `CCOCN(C(=O)Cn1c(CC(C)C)nc2ccccc21)c1c(C)cccc1CC`, for which the survival was -12% (active).
Turning to `COC(=O)c1ccc(C(=O)OC)c(NC(=O)c2cc3nc(-c4ccc(C)cc4)cc(C(F)(F)F)n3n2)c1`, the survival was 83% (inactive).
On to `Cc1ccccc1Nc1c(-c2cccs2)nc2cccc(C)n12`, for which the survival is 63% (inactive).
As for `CCc1sc(Nc2cccc(C)c2)nc1-c1cc2cccc(OC)c2oc1=O`, the survival is 94% (inactive).
Regarding `Cc1ccc(C)c(N2CCN(S(=O)(=O)c3cnc(N)nc3)CC2)c1`, the survival was 86% (inactive).
For `Cc1ccc(Cl)cc1N1CCN(CCCNc2ncnc3onc(-c4ccc(F)cc4)c23)CC1`, the survival was 80% (inactive).
Next, `CCCOc1ccc(Nc2nc(SC)ncc2C(=O)OCC)cc1`: 65% (inactive); `CC(C)Oc1ccccc1-c1nc(SCC(=O)c2ccc(F)cc2)n[nH]1`: 40% (active); `COc1ccc(-c2nn(-c3ccc(F)cc3F)c3c2cnc2ccc(F)cc23)cc1`: 79% (inactive).
As to `COc1cc(NC(=O)C2CCN(c3nnc(C)c4c(C)n(-c5ccccc5)nc34)CC2)cc(OC)c1`, the survival is 87% (inactive).
With `COc1cccc(CNC(=O)c2c(C)oc3ncnc(N4CCOCC4)c23)c1`, the survival is 87% (inactive).
Regarding `Cc1ccc(C)c(N2CCN(C(=O)c3cn(CC(C)C)c(=O)c4c3c3ccccc3n4C)CC2)c1`, the survival was 28% (inactive).
For the molecule `CCc1ccc(C2c3c(-c4ccccc4)n[nH]c3C(=O)N2c2ccc(C(=O)O)cc2)cc1` (configuration not stated), the survival is 48% (active).
Regarding `Cc1ccc(-c2nc3ccccn3c2Nc2ccccc2C)s1`, the survival is 21% (active).
`O=C(OCC(=O)N1CCc2ccccc21)c1ccccc1`: the survival was 92% (inactive).
In the case of `COc1ccc(OC)c(CNC(=O)CCn2c(=O)c3cccn3c3ccc(F)cc32)c1` it was 58% (inactive); in that of `COc1ccccc1Cc1nc2ccccc2nc1SCC(=O)Nc1cc(Cl)ccc1OC`, 73% (inactive); in that of `NC(=O)c1ccccc1NC(=O)CN1c2ccccc2S(=O)(=O)c2ccccc21`, 92% (inactive).
In the case of `CC(C)CCN(Cc1ccco1)C(=O)c1cc2c(Cl)nc3ccccc3c2s1` it was 68% (inactive).
In the case of `CCOc1ccc(C(=O)Nc2ccc(-c3nc4ccccc4s3)c(C)c2)cc1OCC` it was 99% (inactive); in that of `O=C(Nc1ccc(C(F)(F)F)cc1)C(Cc1ccccc1)n1cccc1` (configuration not stated), -4% (active).
With `O=C(Nc1cccc(C(F)(F)F)c1)Nc1cccs1`, the survival is -3% (active).
For `CCNC(=O)CC1C(=O)N(c2ccccc2)C(=O)N1Cc1ccc(F)cc1` (configuration not stated), the survival was 74% (inactive).
Next, `CC(C)(C)NS(=O)(=O)c1ccc2nc(NC(=O)c3cccnc3)sc2c1`: 86% (inactive); `O=C(NC1CCCCC1)c1ccc(Cn2c(SCc3ccccc3F)nc3cccnc32)cc1`: 80% (inactive).
For the molecule `COc1ccc(NC2SC(=O)N(c3ccccc3)C2=O)cc1` (configuration not stated), the survival is 105% (inactive).
In the case of `CCN1C(=O)C2(c3ccccc31)c1c(oc3ccccc3c1=O)C(=O)N2CCOC` (configuration not stated) it was 67% (inactive).
On to `COC(=O)c1cc2oc3ccccc3c2n1Cc1c(F)cccc1Cl`, for which the survival was 118% (inactive).
With `CCCCn1c(=N)n(CCCOc2ccc(F)cc2)c2ccccc21`, the survival is 48% (inactive).
With `CCN(C(=O)C1CCN(S(=O)(=O)c2c(C)noc2/C=C/c2ccc(C)cc2)CC1)c1cccc(C)c1`, the survival is 84% (inactive).
For `COc1cc(OC)cc(C(=O)Nc2cccc(-c3cn4ccsc4n3)c2)c1`, the survival is 6% (active).
Consider `COc1ccccc1OCC(=O)N(Cc1ccco1)Cc1ccccc1F`, for which the survival is 64% (inactive).

Values taken from PubChem BioAssay AID463173 (ICCB-Longwood Screening Facility, Harvard Medical School, 2010).
